{"source": "PubChem BioAssay (EPA / NIEHS)", "note": "“And” between values parts separate entries of the source, which are not always exact repeats. Equal entries are not always repeated. Results filed as inconclusive are left out. The source made the active and inactive calls. How the source made its calls: active means hit-call score of the fitted dose curve at least 0.9, where 1 is the maximum; inconclusive means response in the unintended direction; inactive means score below 0.9."}
{"biological_target": "Peroxisome proliferator-activated receptor gamma (Homo sapiens) (UniProt P37231)", "sequence (P37231 whole entry, looked up)": "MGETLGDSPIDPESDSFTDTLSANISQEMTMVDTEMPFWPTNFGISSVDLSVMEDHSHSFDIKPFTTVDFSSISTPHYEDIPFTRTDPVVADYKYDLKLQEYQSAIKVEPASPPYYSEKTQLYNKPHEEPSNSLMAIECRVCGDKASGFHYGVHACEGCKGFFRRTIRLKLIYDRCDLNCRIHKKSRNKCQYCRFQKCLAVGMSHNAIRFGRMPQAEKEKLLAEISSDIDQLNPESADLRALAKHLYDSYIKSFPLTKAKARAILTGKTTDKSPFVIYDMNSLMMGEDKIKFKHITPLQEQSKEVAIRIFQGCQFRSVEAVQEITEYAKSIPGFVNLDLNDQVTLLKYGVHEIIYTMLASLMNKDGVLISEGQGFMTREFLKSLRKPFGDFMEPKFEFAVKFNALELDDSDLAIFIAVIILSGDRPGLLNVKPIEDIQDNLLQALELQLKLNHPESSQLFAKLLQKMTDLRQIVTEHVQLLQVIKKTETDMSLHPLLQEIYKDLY", "assay": "ATG_PPARg_TRANS: Attagene TRANS-FACTORIAL HepG2 Assay for human Peroxisome Proliferator-activated Receptor-gamma (PPARg) (AID 2283007)", "method_in_brief": "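Twenty-four hours after chemical dosing of transiently transfected HepG2 cells, isolated RNA was converted to cDNA, reporter sequences amplified and 6-FAM-labelled, then HpaI-digested and analysed by capillary electrophoresis. Signal increase against DMSO was fitted.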"}
{"smiles": "CCCCCCCCCCCCCCO", "outcome": "inactive"}
{"smiles": "S=P(N1CC1)(N1CC1)N1CC1", "outcome": "inactive"}
{"smiles": "OC[C@H]1O[C@@](CO)(O[C@H]2O[C@H](CO)[C@@H](O)[C@H](O)[C@H]2O)[C@@H](O)[C@@H]1O", "outcome": "inactive"}
{"smiles": "O=C(O)c1ccc2c(c1)nc(C(=O)NC1CCN(C3CC3)CC1)n2Cc1cc(-c2ccc(Cl)s2)on1", "AC50": "1.03 µM (active)"}
{"smiles": "Cc1cccc(O)c1C", "outcome": "inactive"}
{"smiles": "FC(F)(F)C(F)(F)C(F)(F)C(F)(F)C(F)(F)C(F)(F)I", "AC50": "88 µM (active) and 106 µM (active)"}
{"smiles": "O=C(N[C@H](CO)[C@H](O)c1ccc([N+](=O)[O-])cc1)C(Cl)Cl", "outcome": "inactive"}
{"smiles": "CC(C)CCCCCCOC(=O)C1CCCCC1C(=O)OCCCCCCC(C)C", "note": "(stereo not drawn)", "outcome": "inactive"}
{"smiles": "CCCc1ccccc1", "outcome": "inactive"}
{"smiles": "O=C1CN(N=Cc2ccc([N+](=O)[O-])o2)C(=O)N1", "outcome": "inactive"}
{"smiles": "CC(C)c1nnc2ccc(-c3ocnc3-c3cc(F)ccc3F)cn12", "outcome": "inactive"}
{"smiles": "c1ccc2c(c1)-c1cccc3c1c-2cc1ccccc13", "outcome": "inactive"}
{"smiles": "O=C(NO)C1(NS(=O)(=O)c2ccc(Oc3ccc(F)cc3)cc2)CCOCC1", "outcome": "inactive"}
{"smiles": "Cc1ncc([C@@H](CCCCCCc2ccc3c(n2)NCCC3)CC(=O)O)cn1", "AC50": "100 µM (active)"}
{"smiles": "OCc1c[nH]c2ccccc12", "AC50": "7.94 µM (active) [middle of 5 runs]"}
{"smiles": "FC(F)(F)COC(OCC(F)(F)F)OCC(F)(F)F", "outcome": "inactive"}
{"smiles": "C=CCc1cc(S(=O)(=O)c2ccc(O)c(CC=C)c2)ccc1O", "AC50": "9.21 µM (active)"}
{"smiles": "CCCCCCCCCCCCCCCCOS(=O)(=O)O", "AC50": "16.9 µM (active)"}
